We go through 27 molecules from PubChem BioAssay (NCATS).

Records with an inconclusive call do not appear. A number with no mark means an inactive call. Calls of active or inactive are those of the source. Calls follow the shape of the dose curve; as a rule, active = well fitted curve in the direction sought with a large enough effect; inconclusive = small, poorly fitted or top-dose-only effect, or another doubt; inactive = no such curve, though single readings can be large; an effect the other way counts as inactive or inconclusive. Starred links: 1 amine or outer side, 2 acyl side, 3 side chain; linkers in the order of their positions; H or OH if unused. Positions of bridges follow the written chain, without caps; N, C: chain ends. Non-standard residues stand in square brackets, D forms with d. Residues, ends and D or L forms follow the SMILES beside them. Chains are numbered I, II in the order given. Actinocin(9to1) = Cc1c2oc3c(C)ccc(C(=O)[*:1])c3nc-2c(C(=O)[*:2])c(N)c1=O; NMeV = CN[CH](C(=O)O)C(C)C; Sar = CNCC(=O)O

Assay [1] in a line: BET inhibitor-based combinations targeting novel dependencies in MECOM-rearranged (r) AML: OCI-AML3 cell line (AID 2202232). Also: nearly all actives have a fitted effect of over 35% in size. The settings on record: Potency: OCI-AML3 viability. The essentials:
(§1)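 500 cells/well; 11-pt dose curve; 48 h, standard incubator; CellTiter-Glo luminescence after 15 min RT; DMSO/empty-well normalization; AUC plus Z-AUC (mean-centered within each line).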

The nature of assay [2]: BET inhibitor-based combinations targeting novel dependencies in MECOM-rearranged (r) AML: SET-2 cell line (AID 2202231). Also: nearly all actives have a fitted effect of over 35% in size.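 As to viability: plate controls were DMSO treated cells for no effect and wells without cells for full effect.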 The settings on record: SET-2 AML cells viability, CellTiter-Glo luminescence, 48 h; viability: active compounds read low, concentration not given here. Summed up: as §1
A short description of assay [3]: BET inhibitor-based combinations targeting novel dependencies in MECOM-rearranged (r) AML: HNT-34 cell line (AID 2202234). Also: nearly all actives have a fitted effect of over 35% in size. Summed up:
(§2)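 Cells were plated at 500 per well and exposed to each drug across an 11-point dose range for 48 hr at standard incubator conditions. Viability was read by CellTiter-Glo luminescence, and activity was expressed as AUC and per-cell-line Z-transformed AUC.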

The nature of assay [4]: BET inhibitor-based combinations targeting novel dependencies in MECOM-rearranged (r) AML: AML-191 cell line (AID 2202236; also: nearly all actives have a fitted effect of over 35% in size). Summed up:
as §1

Assay [5] is described as follows: BET inhibitor-based combinations targeting novel dependencies in MECOM-rearranged (r) AML: MV-4-11 cell line (AID 2202233). Also: nearly all actives have a fitted effect of over 45% in size. The essentials: as §2
The nature of assay [6]: BET inhibitor-based combinations targeting novel dependencies in MECOM-rearranged (r) AML: UCSD-AML1 cell line (AID 2202235). Also: nearly all actives have a fitted effect of over 40% in size. Summed up:
as §2

The nature of assay [7]: BET inhibitor-based combinations targeting novel dependencies in MECOM-rearranged (r) AML: AML-194 cell line (AID 2202237; also: nearly all actives have a fitted effect of over 40% in size). Summed up: as §1
Potency is read from the fitted curve at half-maximal effect.

As to `CCCCC[C@H](O)C=C[C@H]1[C@H](O)CC(=O)[C@H]1CC=CCCCC(=O)O`, in assay [1], the Potency is 5.9 µM (active).
`Cc1cc(O)c(-c2ccc([C@@H](C)CN)cc2)c2c1[nH]c(=O)c1sccc12`: the Potency was 0.372 µM (active) in assay [2], 0.0417 µM (active) in assay [3] and 0.0833 µM (active) in assay [4].
For the molecule `CC(C)(C)c1nc2c3cc[nH]c(=O)c3c3cc(F)ccc3c2[nH]1`, the Potency is 1.18 µM (active) in assay [2] and 0.662 µM (active) in assay [4].
With `O=c1[nH]nc2c3c(cccc13)NC(CN1Cc3ccccc3C1)=N2`, the Potency in assay [1] and in assay [5] was 16.6 µM (active) throughout.
The term viability denotes a read-out of living cells in per cent, often relative to untreated cells. Take `CN[C@@H](C)C(=O)N[C@H](C(=O)N1CCC[C@H]1C(=O)Nc1sc(-c2ncco2)nc1-c1ccccc1)C1CCCCC1`: in assay [2], the viability is 112%. In addition, in assay [6], the Potency was 1.18 µM (active). The Potency entry in assay [7] is “inactive”.
Turning to `O=S(=O)(c1cccc2cnccc12)N1CCCNCC1`, the viability in assay [2] was 101%. For the same molecule, the Potency entry in assay [3] and in assay [7] was “inactive” throughout.
`COC(=O)[C@H](CCCN=C(N)N)NS(=O)(=O)c1ccc(C)cc1`: the viability in assay [2] is 112%. Further, the Potency result in assay [6], in assay [4] and in assay [7] was “inactive” each time.
On to `CC/C(=C(/c1ccc(/C=C/C(=O)O)cc1)c1ccc2[nH]ncc2c1)c1ccc(F)cc1Cl`, for which, in assay [2], the viability was 98.4%. The Potency entry in assay [6], in assay [4] and in assay [7] was “inactive” throughout.
As for `O=c1ncccn1[C@@H]1O[C@H](CO)[C@@H](O)[C@H]1O`, the viability in assay [2] was 109%. Further, the Potency result in assay [3], in assay [4] and in assay [7] was “inactive” throughout.
On to `O=C(NO)c1cnc(NC2(c3cccc(F)c3)CCCCC2)nc1`, for which the Potency is 9.34 µM (active) in assay [2] and 10.5 µM (active) in assay [4].
With `C=CC(=O)Nc1ccc(F)c(-c2ncnc3[nH]cc(C(=O)OCC)c23)c1`, the viability in assay [2] was 83.4%. The Potency entry in assay [6], in assay [4] and in assay [7] was “inactive” each time.
Take `C[C@@H]1CC2C3C[C@H](F)C4=CC(=O)C=C[C@]4(C)[C@@]3(F)[C@@H](O)C[C@]2(C)[C@@]1(OC(=O)c1ccco1)C(=O)SCF` (stereo not given in full): the Potency in assay [1] and in assay [5] was 20.9 µM (active) each time.
In the case of `Cc1nc(NC(=O)N2CCC[C@H]2C(N)=O)sc1-c1csc(C(C)(C)C)n1`, the viability in assay [2] is 98.3%. Moreover, in assay [3], the Potency result was “inactive”. In assay [4], the Potency is 16.6 µM (active).
As to `COc1ccc2c(c1)C(c1ccc(F)cc1)=C(CN1CCCC1)CO2`, the viability in assay [2] is 95.4%. In addition, the Potency result in assay [6], in assay [4] and in assay [7] was “inactive” each time.
Turning to `CCOC(=O)[C@@]1(CCCCCCOc2ccc(Cl)cc2)CO1`, the viability in assay [2] is 92%. The Potency entry in assay [6] and in assay [7] was “inactive” in each case.
Take `O=C(O)CCCCN(CCc1ccccc1OCc1ccc(CCc2ccccc2)cc1)Cc1ccc(C(=O)O)cc1`: in assay [2], the viability is 108%. Further, the Potency in assay [3] is 2.09 µM (active). Besides, the Potency entry in assay [4] and in assay [7] was “inactive” throughout.
`OCCOc1ccc(/C(=C(/CCCl)c2ccccc2)c2ccccc2)cc1`: the Potency in assay [2] was 16.6 µM (active). Besides, the Potency result in assay [7] is “inactive”.
For the molecule `CN(C)C(N)=NC(=N)N`, the Potency entry in assay [1], in assay [5], in assay [3], in assay [6], in assay [4] and in assay [7] was “inactive” throughout.
As to `COC1(c2sc3c(N4CCOCC4)nc(-c4cnc(N)nc4)nc3c2C)COC1`, the Potency in assay [1] was 0.525 µM (active); in assay [5] it was 0.59 µM (active); in assay [3] it was 0.468 µM (active); in assay [6], 0.186 µM (active).
For `CC(C)NCCCn1c(Sc2cc(Cl)cc(Cl)c2)nc2c(N)ncnc21`, the Potency in assay [1] is 10.5 µM (active); in assay [5], 14.8 µM (active).
For the molecule `Nc1ncn([C@H]2C[C@H](O)[C@@H](CO)O2)c(=O)n1`, the figures for the Potency in assay [1] and in assay [5] were 0.417 µM (active) and 0.332 µM (active), respectively.
For the molecule `Nc1ncccc1-c1nc2ccc(-c3ccccc3)nc2n1-c1ccc(C2(N)CCC2)cc1`, the Potency in assay [1] was 18.6 µM (active); in assay [5] it was 11.8 µM (active); in assay [3], 16.6 µM (active); in assay [6], 16.6 µM (active); in assay [4], 18.6 µM (active); in assay [7], 29.5 µM (active).
`C=CC(=O)Nc1cc2c(Nc3ccc(F)c(Cl)c3)ncnc2cc1C#CC(C)(C)N1CCN(C)CC1`: the Potency is 2.63 µM (active) in assay [1]; 0.742 µM (active) in assay [5]; 3.72 µM (active) in assay [3]; 4.17 µM (active) in assay [6]; 4.68 µM (active) in assay [4]; 4.68 µM (active) in assay [7].
Consider `Cc1c(-c2c(-c3ccc(F)o3)sc3ncnc(O[C@@H](Cc4ccccc4OCc4ccnn4CC(F)(F)F)C(=O)O)c23)ccc(OCCN2CCN(C)CC2)c1Cl`, for which the Potency in assay [1] is 0.296 µM (active); in assay [5], 0.0235 µM (active); in assay [3], 0.332 µM (active); in assay [6] it was 1.32 µM (active); in assay [4], 5.25 µM (active); in assay [7], 4.68 µM (active).
For `Cc1c2oc3c(C)ccc(C(=O)NC4C(=O)NC(C(C)C)C(=O)N5CCCC5C(=O)N(C)CC(=O)N(C)C(C(C)C)C(=O)OC4C)c3nc-2c(C(=O)NC2C(=O)NC(C(C)C)C(=O)N3CCCC3C(=O)N(C)CC(=O)N(C)C(C(C)C)C(=O)OC2C)c(N)c1=O` (stereo not given) (I: TVP[Sar][NMeV] / II: TVP[Sar][NMeV]; ester I:1-I:C, II:1-II:C; linker I:N-II:N via Actinocin(9to1); configuration not given here), the Potency is 0.0032 µM (active) in assay [1]; 0.0014 µM (active) in assay [5]; 0.0057 µM (active) in assay [3]; 0.0032 µM (active) in assay [6]; 0.0102 µM (active) in assay [4]; 0.0115 µM (active) in assay [7].
In the case of `O=C(O)/C(S)=C/c1ccc(I)cc1`, the Potency entry in assay [1], in assay [5], in assay [3], in assay [6], in assay [4] and in assay [7] was “inactive” in each case.
In the case of `COCc1c(-c2ccc(NC(=O)Nc3cc(C(F)(F)F)ccc3F)c(F)c2)c2c(N)ncnn2c1CN1CCOCC1`, the Potency was 10.5 µM (active) in assay [1]; 0.0263 µM (active) in assay [5]; 2.35 µM (active) in assay [3]; 6.61 µM (active) in assay [6]; 5.9 µM (active) in assay [4]; 5.9 µM (active) in assay [7].
